# Assay results: PubChem BioAssay AID624412 (The Scripps Research Institute Molecular Screening Center, 2012)
# Hit rate of the full screen: of about 1,400 compounds, about 1,300 (93%) were called active. The set was probably picked from earlier hits. Only a sample is shown. Values without a mark were called inactive. Rule as the data show it: active = inhibition above about 7%; inactive = the rest.
# Tested on: methionyl-tRNA synthetase (Trypanosoma brucei brucei)
# Test: inhibition of trypanosome methionyl-tRNA synthetase – biochemical, luminescence, confirmation (AID 624412)
# Details: T. brucei MetRS enzyme, luminescence (ATP depletion); at 11.9 µM; stronger effect = higher value
row,SMILES,inhibition
1,O=C(Nc1cccc([N+](=O)[O-])c1)N1CCc2ccccc2C1,25.6% (active)
2,O=C(CC(=O)Nc1ccc(Cl)c(Cl)c1)N/N=C/c1ccc(O)cc1,17.2% (active)
3,O=C(Nc1ccc(S(=O)(=O)Nc2ncccn2)cc1)c1cncc(Br)c1,2.54%
4,S=c1[nH]nc(CSCc2ccc(Cl)cc2Cl)n1-c1ccccc1,13.2% (active)
5,Cc1ccc(S(=O)(=O)N(C)C)cc1NC(=O)c1ccc(-n2cncn2)c([N+](=O)[O-])c1,69.4% (active)
6,O=C(/C(=N\O)n1cncn1)c1ccc(Br)cc1Br,18.3% (active)
7,COc1ccc(NC(=O)C(NC(C)=O)C(=O)NCc2ccccc2Cl)cc1 (stereo not drawn),17.9% (active)
8,O=C(Nc1ccc(Cl)cc1)N1CCc2[nH]c3ccccc3c2C1,20.4% (active)
9,Cc1cc(C)cc(NC(=O)N(C)Cc2ccccc2)c1,3.08%
10,CCCCN(C)Cc1c(C)[nH]c2ccc(Cl)cc2c1=O,67.1% (active)
11,O=C(Cn1c2[n+](c3ccc(C(F)(F)F)cc31)CCCCC2)Nc1c(F)cccc1F,29.8% (active)
12,CC(C)(C)c1ccc(/C=C2\SC(=O)N=C2N)cc1,50.9% (active)
13,O=C(O)c1ccc(NS(=O)(=O)c2ccc3c(c2)C(=O)c2cc(S(=O)(=O)Nc4ccc(C(=O)O)cc4)ccc2-3)cc1,13.4% (active)
14,O=C(Nc1ccccc1)Nc1nnc(COc2ccccc2F)s1,30.4% (active)
15,Cc1ccc(NC(=O)C(C)c2cccc(C(=O)c3ccccc3)c2)cc1 (stereo not drawn),85.5% (active)
16,O=C(NNC(=O)c1ccc(-n2cncn2)c([N+](=O)[O-])c1)c1ccccc1,50.4% (active)
17,Cc1ccc(N2C(=O)CC(NCc3ccc4c(c3)OCO4)C2=O)cc1Cl (stereo not drawn),98.5% (active)
18,Clc1ccccc1SCc1nc2ccccc2[nH]1,10.1% (active)
19,O=C(NCc1cccc(CNC(=O)Nc2cccc(O)c2)c1)Nc1cccc(O)c1,17.5% (active)
20,O=C(O)CCn1c(O)c(C=C2N=c3ccccc3=N2)sc1=S,42.3% (active)
21,CCCCCCCC[n+]1cccc(C(=O)N2c3c(nc(N)[nH]c3=O)NC(C)C2C)c1 (stereo not drawn),29.2% (active)
22,Clc1ccc(-c2cc(C3CCNCC3)[nH]n2)c(Cl)c1,52.6% (active)
23,O=C(CSCC(=O)Nc1cccc([N+](=O)[O-])c1)Nc1ccccc1,17% (active)

row,SMILES,inhibition
1,O=C(NCCN1CCOCC1)c1ccccc1N1C(=O)[C@@H]2Cc3c([nH]c4ccccc34)C(c3cccc(Cl)c3)N2C1=O (stereo partly drawn),18.1% (active)
2,Cc1ccc(O)c(CNc2nc3ccccc3[nH]2)c1,85.4% (active)
3,O=S(=O)(NCc1ccc(Cl)cc1Cl)c1cccs1,33.5% (active)
4,Cc1ccc(CNC(=O)CSc2nnc3c(n2)[nH]c2ccc(F)cc23)cc1,78% (active)
5,CCCCN1C[C@H](c2ccc(Br)cc2)[C@@H](CC(=O)Nc2ccc(Br)cc2)C1=O,62.2% (active)
6,Oc1[nH]c2ccc(Br)cc2c1N=Nc1nn[nH]n1,14.6% (active)
7,NC1=NC(=O)S/C1=C\c1ccc(O)cc1,40.1% (active)
8,CC(C)OCCCNc1ncnc2c1[nH]c1ccc(F)cc12,95.6% (active)
9,O=[N+]([O-])c1ccc(N2CCN(c3ccc(O)cc3)CC2)c(Cl)c1,10.9% (active)
10,O=C(OCc1nc2ccccc2[nH]1)C1CCCCC1,27.3% (active)
11,Cc1ccc(S(=O)(=O)c2c[nH]c3ccc(Cl)cc3c2=O)cc1,85.2% (active)
12,c1ccc2cc3c(NCCN4CCOCC4)ccnc3cc2c1,50.4% (active)
13,NS(=O)(=O)c1ccc(CCNC(=O)Nc2ccc(Cl)cc2)cc1,37.4% (active)
14,O=C(CSc1nc2ccccc2[nH]1)N/N=C/C=C\c1ccccc1[N+](=O)[O-],21.7% (active)
15,COC(=O)CN1C(=S)N(c2ccccc2)C(=O)C1CC(=O)Nc1ccc(Cl)cc1 (stereo not drawn),27.5% (active)
16,CCO[C@@H]1OC(C(=O)NCc2nc3ccccc3[nH]2)=C[C@H](C2CCCCC2)[C@H]1CCCO,48.9% (active)
17,CC(=N\NC(=O)c1cc(Br)ccc1O)/C(=N/O)C(=O)Nc1ccccc1,18.2% (active)
18,CCCCCn1nnnc1-c1nc2cc3ccccc3cc2[nH]c1=O,42.4% (active)
19,COc1ccc(CCn2ccc(O)c(Cc3ccc(Cl)cc3Cl)c2=O)cc1OC,11.8% (active)
20,O=C(Cn1c(NCCO)nc2ccccc21)c1ccc(Cl)cc1Cl,5.98% (active)
21,O=S(=O)(c1ccc(Br)cc1)N1CCC(c2nc3ccccc3[nH]2)CC1,20.5% (active)
22,Cn1c(CCCOc2ccc(Cl)cc2Cl)n[nH]c1=S,12.2% (active)
23,COC(=O)/C(=C\Nc1ccccc1)NC(=O)c1ccc(Cl)cc1Cl,78% (active)

row,SMILES,inhibition
1,CN(C(=O)CSc1nnc(Nc2ccccc2)s1)C1CCS(=O)(=O)C1 (stereo not drawn),12.5% (active)
2,CCN(CC)C(=O)C(=O)c1cn(CC(=O)NCc2ccc3c(c2)OCO3)c2ccccc12,79.4% (active)
3,CCN1CCCC1CNc1ncnc2c1[nH]c1ccc(F)cc12 (stereo not drawn),53.7% (active)
4,OCCNc1nc2ccccc2n1-c1ncnc2sc3c(c12)CCC3,29.7% (active)
5,COc1ccccc1-n1c(SCC(=O)Nc2ccc(Cl)cc2)nc(O)c(Cc2ccccc2)c1=O,77.2% (active)
6,Cc1ccccc1OCC(=O)NNC(=O)c1ccc(-n2cncn2)c([N+](=O)[O-])c1,24.7% (active)
7,CC(=O)c1ccc(NC(=O)c2ccc(-n3cncn3)c([N+](=O)[O-])c2)cc1,72% (active)
8,Cc1ccc(S(=O)(=O)c2c[nH]c3ccc(C)cc3c2=O)cc1,45.7% (active)
9,O=C(NNc1cc(Cl)cc(Cl)c1)c1c(F)cccc1Cl,66.4% (active)
10,O=C(NCC(O)c1nc2ccccc2[nH]1)c1ccc(Br)cc1 (stereo not drawn),31.1% (active)
11,CN(C(=O)CSc1nnc(-c2c[nH]c3ccccc23)o1)C1CCS(=O)(=O)C1 (stereo not drawn),21.9% (active)
12,CSc1nsc(NC(=O)Nc2ccccc2)n1,39.8% (active)
13,Fc1ccc(NC(=S)N2CCc3[nH]c4ccccc4c3C2)cc1,35.4% (active)
14,O=C(Cc1ccc(S(=O)(=O)N2CCOCC2)s1)Nc1ccc(Br)c(C(F)(F)F)c1,33.2% (active)
15,OC(c1cc(Cl)cc(Cl)c1)c1ncc(-c2ccccc2C(F)(F)F)[nH]1 (stereo not drawn),91.3% (active)
16,c1ccc2cc3[nH]c(CN4CCCCC4)nc3cc2c1,18.2% (active)
17,Cc1c(CN2CCC(CO)(CCOc3ccccc3)CC2)[nH]c2ccc(Cl)cc12,19% (active)
18,c1ccc(CN=C2Nc3ccccc3CS2)nc1,22% (active)
19,Cc1ccc(-c2cnc(C(O)c3cc(Cl)cc(Cl)c3)[nH]2)cc1 (stereo not drawn),63.9% (active)
20,COc1ccc(OCC(O)CNC(=O)Nc2ccc(Cl)cc2)cc1 (stereo not drawn),78% (active)
21,O=C1CCCN1CCCNc1ncnc2c1[nH]c1ccccc12,55.3% (active)
22,COc1ccc(-c2[nH]ncc2/C=N/NC(=O)c2cc(Br)ccc2O)c(OC)c1,12.1% (active)
